Inconclusive results are not listed. Active and inactive are the calls of the source. Calls follow the shape of the dose curve; as a rule, active = well fitted inhibition curve with a large enough effect; inconclusive = small, poorly fitted or top-dose-only effect; inactive = flat fitted curve, though single readings scatter. Where a SMILES comes first, the peptide text is derived from it. The star is where a group is joined. βNA = c1ccc2cc(N*)ccc2c1; Cbz = O=C(OCc1ccccc1)*; CH2F = FC*
Key:
[1] = molecular target: Glutathione peroxidase 1 (Homo sapiens) (UniProt P07203); assay: Primary qHTS Assay for Inhibitors of Recombinant Selenoprotein Glutathione Peroxidase 1 (GPX1) (AID 1845191); also: nearly all actives have a fitted effect of over 65% in size
Summary of the method: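 NADPH consumption tracked by fluorescence at 340/450 nm between t=0 and t=15 min, room temperature. Final mix: 10 nM GPX1, 100 nM glutathione reductase, 1 mM GSH, 0.5 mM NADPH, 0.5 mM cumene hydroperoxide, 0.01% BSA; 30 min compound–enzyme preincubation.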

[2] = molecular target: Phospholipid hydroperoxide glutathione peroxidase GPX4 (Homo sapiens) (UniProt P36969); assay: Primary qHTS Assay for Inhibitors of Recombinant Selenoprotein Glutathione Peroxidase 4 (GPX4) (AID 1845192); also: nearly all actives have a fitted effect of over 65% in size; as to activity change, negative = inhibition: series mostly up to about 50 µM; % is scaled to controls: 0 for no effect and ±100 for the full control effect
Summary of the method: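 NADPH consumption followed by fluorescence at 340/450 nm, t=0 and after 15 min at room temperature. Reaction started with cumene hydroperoxide (0.5 mM final) after 30 min compound–GPX4 preincubation; final 200 nM GPX4, 100 nM GR, 1 mM GSH, 0.5 mM NADPH.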

[3] = molecular target: Luciferin 4-monooxygenase (Photinus pyralis) (UniProt P08659); assay: Primary firefly luciferase (FLuc) qHTS assay for identification of artifact compounds. (AID 1845220); also: nearly all actives have a fitted effect of over 60% in size;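 as to activity change, negative = inhibition: series mostly up to about 54 µM; plate controls were DMSO vehicle for no effect and no enzyme for full effect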
Summary of the method: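 Compounds sat 15 min at room temperature with 10 uM luciferin and 10 uM ATP (pH 7.6 Tris acetate). Firefly luciferase (10 nM final) was then added, and luminescence was read 5 min later. Data normalized to no-enzyme and DMSO controls were Hill-fitted.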

Sequence of Glutathione peroxidase 1 (Homo sapiens) (P07203 whole entry, looked up): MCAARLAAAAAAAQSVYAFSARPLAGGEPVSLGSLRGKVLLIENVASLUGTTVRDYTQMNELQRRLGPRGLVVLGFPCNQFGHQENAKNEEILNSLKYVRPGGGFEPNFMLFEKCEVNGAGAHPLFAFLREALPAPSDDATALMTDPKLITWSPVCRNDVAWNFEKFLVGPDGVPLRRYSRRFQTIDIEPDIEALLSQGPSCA
Sequence of Phospholipid hydroperoxide glutathione peroxidase GPX4 (Homo sapiens) (P36969 whole entry, looked up): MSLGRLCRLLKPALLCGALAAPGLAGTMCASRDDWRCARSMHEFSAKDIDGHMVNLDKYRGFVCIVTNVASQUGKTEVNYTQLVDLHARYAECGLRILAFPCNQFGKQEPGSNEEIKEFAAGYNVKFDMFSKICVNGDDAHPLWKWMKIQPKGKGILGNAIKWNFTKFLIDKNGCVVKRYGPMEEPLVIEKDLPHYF

CC1(C)CC[C@]2(C(=O)O)CC[C@]3(C)C(=CCC4[C@@]5(C)C[C@@H](O)[C@H](O)[C@@](C)(CO)C5CC[C@]43C)C2C1 (some centres not stated)
inactive: Potency [1] | Potency [2] | Potency [3]

CC1C2=CC(=O)OC2(O)CC2C1CCC1C(C)(C)CCC(O)C21C (configuration not stated)
inactive: Potency [1] | Potency [2] | Potency [3]

COc1ccc([C@H]2OC[C@H]3[C@@H]2CO[C@@H]3c2ccc(O[C@@H]3O[C@H](CO)C(O)[C@H](O)[C@H]3O)c(OC)c2)cc1OC (some centres not stated)
inactive: Potency [1] | Potency [2] | Potency [3]

C=C1C2(C)CC3C4(C)OC(C5OC56C4=CC(=O)OC6(C)C)C3(C)C13C(=O)OC(C)C3(O)C2=O (configuration not stated)
inactive: Potency [1] | Potency [2] | Potency [3]

C/C=C(/C)C(=O)OC1C2OC2C2(CO2)C2C3OC(=O)C(C)C3CCC12C (configuration not stated)
inactive: Potency [1] | Potency [2] | Potency [3]

C=C(C)[C@@H]1CC[C@]2(C(=O)O)CC[C@]3(C)C(CCC4[C@]5(C)C(CC[C@]43C)C(C)(C)[C@@H](O)[C@@H]5C(=O)O)C12 (some centres not stated)
inactive: Potency [1] | Potency [2] | Potency [3]

C[C@@H]1C[C@@H](O)[C@@]2(CO)C(CO)=CCC[C@@H]2[C@@]12C[C@@H](c1ccoc1)OC2=O
inactive: Potency [1] | Potency [2] | Potency [3]

CC(=O)OCC(Cc1ccccc1)NC(=O)C(Cc1ccccc1)NC(=O)c1ccccc1 (configuration not stated)
inactive: Potency [1] | Potency [2] | Potency [3]

COC(=O)C1=COC(OC2OC(CO)C(O)C(O)C2O)C2C(C)CC(=O)C12O (configuration not stated)
inactive: Potency [1] | Potency [2] | Potency [3]

COC(=O)CC[C@H](NC(=O)[C@H](CC(C)C)NC(=O)OCc1ccccc1)C(=O)N[C@@H](Cc1cnc[nH]1)C(=O)N[C@@H](CC(=O)OC)C(=O)CF (Cbz-LE(OMe)HD(OMe)-CH2F)
inactive: Potency [1] | Potency [2] | activity change, negative = inhibition [3] 1.89% [at 11.6 µM]

O=C(/C=C/c1ccc(O)cc1)OC[C@H]1O[C@H](O[C@@]2(CO)O[C@@H](CO)[C@H](O)[C@H]2O)[C@H](O)[C@@H](O)[C@@H]1O
inactive: Potency [1] | Potency [2] | Potency [3]

COc1cc(C(C)=O)ccc1O[C@@H]1O[C@H](CO[C@@H]2OC[C@@H](O)[C@H](O)[C@H]2O)[C@@H](O)[C@H](O)[C@H]1O
inactive: Potency [1] | Potency [2] | Potency [3]

Cc1ccc(C)c(NC(=O)CNS(=O)(=O)c2ccc3[nH]c(=O)oc3c2)c1
inactive: Potency [1] | Potency [2] | Potency [3]

CC1(C)CC[C@]2(C(=O)O[C@@H]3O[C@H](CO)[C@@H](O)[C@H](O)[C@H]3O)CC[C@]3(C)C(=CCC4[C@@]5(C)CC[C@H](OC6OC(C(=O)O)C(OC7OC(CO)C(O)C(O)C7O)C(O)C6O)C(C)(C)C5CC[C@]43C)C2C1 (some centres not stated)
inactive: Potency [1] | Potency [2] | activity change, negative = inhibition [3] -0.627% [at 11.6 µM]

CC1(C)OC(=O)CC(O)C2(C)C1CC(=O)C1(C)C2C(O)CC2(C)C(c3ccoc3)OC(=O)C3OC321 (configuration not stated)
inactive: Potency [1] | Potency [2] | Potency [3]

C=C(C)[C@H]1CC[C@]2(C(=O)O)CC[C@]3(C)C(CCC4[C@@]5(C)CCC(=O)C(C)(C)C5CC[C@]43C)C12 (some centres not stated)
inactive: Potency [1] | Potency [2] | Potency [3]

COc1ccnc(CCc2nc3ncccc3[nH]2)c1
inactive: Potency [1] | Potency [2] | Potency [3]

OC[C@@]1(O)CO[C@@H](OC[C@H]2O[C@@H](Oc3ccccc3)[C@H](O)[C@@H](O)[C@@H]2O)[C@@H]1O
inactive: Potency [1] | Potency [2] | Potency [3]

CC1=C2C[C@@]3(C)[C@@H](CCC[C@@H]3C)C[C@@]2(O)OC1=O
inactive: Potency [1] | Potency [2] | Potency [3]

O=C(OCc1ccccc1O[C@@H]1O[C@H](CO)[C@@H](O)[C@H](O)[C@H]1O)C1(O)C=CCCC1O (some centres not stated)
inactive: Potency [1] | Potency [2] | Potency [3]

CC1=COC(OC2OC(CO)C(O)C(O)C2O)C2C(CO)CC(OC(=O)/C=C/c3ccc(O)cc3)C12 (configuration not stated)
inactive: Potency [1] | Potency [2] | Potency [3]

CC(=O)OCC1OC(O[C@H]2CC[C@@]3(C)C(CC[C@]4(C)C3CC=C3[C@@H]5CC(C)(C)CC[C@]5(C(=O)O)CC[C@]34C)[C@]2(C)CO)C(O)C(O)C1OC1OC(C)C(O)C(OC2OCC(O)C(O)C2O)C1O (some centres not stated)
inactive: Potency [1] | Potency [2] | outcome [3] inactive [at 11.6 µM]

CC/C=C/C=C/C1(C)OC(CC(CO)OC)=CC1=O (configuration not stated)
inactive: Potency [1] | Potency [2] | Potency [3]

CC(=O)c1[nH]cc(CCC(=O)O)c1CC(=O)O
inactive: Potency [1] | Potency [2] | Potency [3]

COc1ccc(C2C(C(=O)O)C(C(=O)O)C2c2ccc(OC)cc2O[C@@H]2O[C@H](CO)[C@@H](O)[C@H](O)[C@H]2O)c(O[C@@H]2O[C@H](CO)[C@@H](O)[C@H](O)[C@H]2O)c1 (some centres not stated)
inactive: Potency [1] | Potency [2] | Potency [3]

CN1CCc2cc(Cl)c(O)cc2[C@@H](c2cccc3c2OCC3)C1
inactive: Potency [1] | Potency [2] | Potency [3]

C=C1[C@H](OC(C)=O)[C@H]2[C@@H](OC(C)=O)C(C)C[C@]2(OC(C)=O)C(=O)[C@H](C)/C=C/C(C)(C)C(=O)[C@H](OC(=O)C(C)C)[C@H]1OC(C)=O (some centres not stated)
inactive: Potency [1] | Potency [2] | Potency [3]

CC(C)CC(NC(=O)OCc1ccccc1)C(=O)NC(CC(C)C)C(=O)NC(CCC(=O)O)C(=O)Nc1ccc2ccccc2c1 (stereo not drawn) (Cbz-Leu-Leu-Glu-βNA; configuration not given here)
inactive: Potency [1] | Potency [2] | Potency [3]

C=CC(C)(O)CC/C=C(\C)C(=O)O[C@@H]1[C@@H](O)[C@H](OC(C)(C=C)CC/C=C(\C)C(=O)O[C@@H]2O[C@H](CO)[C@@H](O)[C@H](O)[C@H]2O)O[C@H](CO)[C@H]1OC(=O)/C(C)=C/CCC(C)(O)C=C (some centres not stated)
inactive: Potency [1] | Potency [2] | activity change, negative = inhibition [3] 0.429% [at 11.6 µM]

COC(=O)C1=CO[C@@H](O[C@@H]2O[C@H](CO)[C@@H](O)[C@H](O)[C@H]2O)[C@H]2[C@@H]1[C@H](O)[C@H](O)[C@]2(C)O
inactive: Potency [1] | Potency [2] | Potency [3]

COCCCc1sc(-c2ccccc2)nc1C(=O)Nc1ccccc1-c1nc2cc(CN3CCCC3)cnc2s1
inactive: Potency [1] | Potency [2] | Potency [3]

O=C(/C=C/c1ccc(O)cc1)OC[C@@]1(O)C=C[C@@H]2C(C(=O)O)=CO[C@@H](O[C@@H]3O[C@H](CO)[C@@H](O)[C@H](O)[C@H]3O)[C@@H]21
inactive: Potency [1] | Potency [2] | Potency [3]

COC(=O)c1c(CC=C(C)C)c(OC2OC(CO)C(O)C(O)C2O)c2ccccc2c1OC1OC(CO)C(O)C(O)C1O (configuration not stated)
inactive: Potency [1] | Potency [2] | Potency [3]

CC1(C)CC(NC(=O)C(=O)Nc2ccc(Cl)cc2)CC(C)(C)N1
inactive: Potency [1] | Potency [2] | Potency [3]

O=C(Nc1cc(-c2ccccc2)nn1-c1ccccc1)c1ccc([N+](=O)[O-])cc1
inactive: Potency [1] | Potency [2] | Potency [3]

C=C1CCC2C(C)(C(=O)O)CCCC2(C)C1CC/C(C)=C\CO (configuration not stated)
inactive: Potency [1] | Potency [2] | Potency [3]

CC(NC(=O)[C@H](Cc1ccccc1)NC(=O)OCc1ccccc1)C(=O)CF (some centres not stated)
inactive: Potency [1] | Potency [2] | Potency [3]

Cc1cccc(NC(=O)CN2CCC(c3ccccn3)CC2)c1
inactive: Potency [1] | Potency [2] | Potency [3]

C=C1CCC2C(C)(C)CC(O)CC2(C)C1CCC(C)CCOC(=O)CCC(=O)O (configuration not stated)
inactive: Potency [1] | Potency [2] | Potency [3]

CC1OC(OC2C(OC3C(O[C@H]4CC[C@@]5(C)C(CC[C@]6(C)C5C(=O)CC5=C7CC(C)(C)CC(O)[C@]7(C)CC[C@]56C)C4(C)C)OC(C(=O)O)C(O)C3O)OCC(O)C2O)C(O)C(O)C1O (some centres not stated)
inactive: Potency [1] | Potency [2] | activity change, negative = inhibition [3] 0.49% [at 11.6 µM]

CC1(C)CC[C@]2(C(=O)O[C@@H]3O[C@H](CO)[C@@H](O)[C@H](O)[C@H]3O)CC[C@]3(C)C(=CCC4[C@@]5(C)CC[C@H](O[C@@H]6O[C@H](C(=O)O)[C@@H](O[C@@H]7O[C@H](CO)[C@@H](O)[C@H](O)[C@H]7O)[C@H](O)[C@H]6O[C@@H]6O[C@H](CO)[C@@H](O)[C@H](O)[C@H]6O)C(C)(C)C5CC[C@]43C)C2C1 (some centres not stated)
inactive: Potency [1] | Potency [2] | outcome [3] inactive [at 11.6 µM]

C/C=C1\[C@H](O[C@@H]2O[C@H](CO)[C@@H](O)[C@H](O)[C@H]2O)OC=C(C(=O)OCCc2ccc(O)cc2)[C@H]1CC(=O)OCCc1ccc(O)cc1
inactive: Potency [1] | Potency [2] | Potency [3]

C/C=C(/C)C(=O)O[C@H]1C[C@]2(C)O[C@@H]2[C@@H](OC(C)=O)[C@@]2(C)CC[C@@](O)(C(C)C)[C@H]12
inactive: Potency [1] | Potency [2] | Potency [3]

CC1OC(O[C@@H]2[C@H](O)[C@@H](OC3OC(CO)C(O)C(O)C3O)[C@H](OC(=O)[C@]34CCC(C)(C)C[C@H]3C3=CCC5[C@@]6(C)CC[C@H](O[C@@H]7O[C@H](C(=O)O)[C@@H](O)[C@H](O[C@@H]8OC[C@@H](O)[C@H](O)[C@H]8O)[C@H]7O[C@@H]7O[C@H](CO)[C@H](O)[C@H](O)[C@H]7O)[C@@](C)(C=O)C6CC[C@@]5(C)[C@]3(C)C[C@H]4O)O[C@@H]2C)C(O)C(O)C1OC1OCC(O)C(O)C1O (some centres not stated)
inactive: Potency [1] | Potency [2] | activity change, negative = inhibition [3] 1.16% [at 6.45 µM]

From PubChem BioAssay (NCATS)
